Laboratory results as given in the supplement of paper PMC6992640.
Where a name gives a salt, the structure may show the parent alone. ± gives the standard deviation of the averaged measurements.

Tests used:
Test in all cases: cell viability (% of vehicle); higher = less cytotoxic
Settings in all cases: 10 µM; 72 h
HCI01 = system: HCI01 (cells of a triple-negative basal-like breast cancer xenograft)
HCI03 = system: HCI03 (cells of an ER-positive luminal breast cancer xenograft)
HCI09 = system: HCI09 (cells of a triple-negative luminal androgen receptor type breast cancer xenograft)
HCI11 = system: HCI11 (cells of an ER-positive luminal breast cancer xenograft)
HCI13 = system: HCI13 (cells of an ER-positive luminal breast cancer xenograft)
HCI16 = system: HCI16 (cells of a triple-negative basal-like breast cancer xenograft)
UCD52 = system: UCD52 (cells of a triple-negative basal-like breast cancer xenograft)
WHIM2 = system: WHIM2 (cells of a triple-negative basal-like breast cancer xenograft)
WHIM30 = system: WHIM30 (cells of a triple-negative basal-like breast cancer xenograft)
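Also: PDX cells carrying CMV promoter-driven luciferase, viability read as total photon flux per second by IVIS imaging following D-luciferin, vehicle control 0.1% DMSO.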

Structure (SMILES)	cell viability (HCI01)	cell viability (HCI03)	cell viability (HCI09)	cell viability (HCI11)	cell viability (HCI13)	cell viability (HCI16)	cell viability (UCD52)	cell viability (WHIM2)	cell viability (WHIM30)
CC(C)(O/N=C(\C(=O)N[C@@H]1C(=O)N2C(C(=O)[O-])=C(C[n+]3ccccc3)CS[C@H]12)c1csc(N)n1)C(=O)O [Ceftazidime]	101 ± 17	98.6	97.7 ± 0.81	81.6	119 ± 8.4	149	120 ± 15	120 ± 3.6	99.7 ± 8.2
CC(=O)O.CC(O)C(CO)NC(=O)C1CSSCC(NC(=O)C(N)Cc2ccccc2)C(=O)NC(Cc2ccccc2)C(=O)NC(Cc2c[nH]c3ccccc23)C(=O)NC(CCCCN)C(=O)NC(C(C)O)C(=O)N1 (stereo not given) [Octreotide acetate]	86.6 ± 6.2	135	87.9 ± 14	95.4	87.9 ± 3.6	90.1	84.3 ± 9.8	86.9 ± 20	102 ± 15
CN(C)CCN(Cc1ccccc1)c1ccccn1.Cl [Tripelennamine HCl]	89.8 ± 3.5	62.6	94.4 ± 2.5	80.6	89.3 ± 1.7	99.9	81.03 ± 0.58	111.1 ± 0.86	94.2 ± 7.7
CC1(C)CCC(C)(C)c2cc(NC(=O)c3ccc(C(=O)O)cc3)ccc21 [Tamibarotene]	108 ± 22	63.1	65.6 ± 45	95.9	73.8 ± 30	77.1	124 ± 10	98.1 ± 28	121 ± 9.1
NCC(=O)CCC(=O)O [5-Aminolevulinic acid HCl]	79.2 ± 41	132	89.9 ± 2.3	83.2	113 ± 24	164	82.6 ± 7.6	129 ± 24	146 ± 6.6
Cl.c1ccc2c(CC3=NCCN3)cccc2c1 [Naphazoline HCl]	121 ± 18	105	104 ± 20	101	88.7 ± 14	93.3	81.6 ± 9.3	92.3 ± 26	122 ± 21
COc1cc(Nc2ncc3c(n2)-c2ccc(Cl)cc2C(c2c(F)cccc2OC)=NC3)ccc1C(=O)O [MLN8237 (Alisertib)]	80 ± 15	118	106 ± 32	100	94.9 ± 14	87.9	64.6 ± 12	80.1 ± 8.5	156 ± 12
COc1cc(CNC(=O)CCCCC=CC(C)C)ccc1O [Capsaicin]	105 ± 8.6	120	75.8 ± 1.6	90.6	101 ± 17	82.4	78.3 ± 5.6	90.1 ± 21	108 ± 12
Cc1cc2c(cc1S(N)(=O)=O)S(=O)(=O)CCC2 [Meticrane]	109 ± 8.8	117	102 ± 6.3	89	103 ± 9.6	110	96.3 ± 10	97 ± 7.5	80.4 ± 2.8
OCCN(CCO)c1nc(N2CCCCC2)c2nc(N(CCO)CCO)nc(N3CCCCC3)c2n1 [Dipyridamole]	90.2 ± 14	116	87.4 ± 23	105	96.2 ± 6.1	150	89.6 ± 3.4	112 ± 34	142 ± 12
Br.COc1ccc2c3c1O[C@H]1C[C@@H](O)C=C[C@@]31CCN(C)C2 [Galanthamine HBr]	113 ± 6.7	102	97.02 ± 0.17	93.2	80.4 ± 8.2	73.8	97.8 ± 2.6	79.7 ± 12	118 ± 24
CN(Cc1ccc(C(C)(C)C)cc1)Cc1cccc2ccccc12.Cl [Butenafine HCl]	104 ± 1.5	99.2	117 ± 19	104	72.7 ± 4.7	151	81.4 ± 2.7	56.2 ± 12	142 ± 3.3
Cn1c(=O)c2[nH]cnc2n(C)c1=O.Cn1c(=O)c2[nH]cnc2n(C)c1=O.NCCN [Aminophylline]	98 ± 18	95.2	93.6 ± 9.1	99.4	101 ± 5.1	75.8	72 ± 16	97.4 ± 7.5	92.5 ± 24
CNC(=O)c1ccc(N2C(=S)N(c3ccc(C#N)c(C(F)(F)F)c3)C(=O)C2(C)C)cc1F [MDV3100 (Enzalutamide)]	115 ± 11	138	104.5 ± 0.14	96.1	94.3 ± 22	107	117 ± 6	97.9 ± 3.6	157 ± 1.9
CCOc1ccc2ccccc2c1C(=O)NC1C(=O)N2C1SC(C)(C)C2C(=O)[O-].O.[Na+] (stereo not given) [Nafcillin Sodium]	107 ± 8.4	139	109 ± 6	110	117 ± 9.9	105	96.1 ± 8.5	101 ± 3.8	140 ± 11
CC(=O)N1CCN(c2ccc(OCC3COC(Cn4ccnc4)(c4ccc(Cl)cc4Cl)O3)cc2)CC1 (stereo not given) [Ketoconazole]	188 ± 14	143	36.4 ± 2.8	102	76 ± 1.8	122	55.8 ± 5.3	172 ± 25	122 ± 10
C.CCN1CC(CCN2CCOCC2)C(c2ccccc2)(c2ccccc2)C1=O.O (stereo not given) [Doxapram HCl]	102.9 ± 0.49	198	81.9 ± 14	101	91.2 ± 1.9	105	73.6 ± 5.6	82.8 ± 4.2	117 ± 11
NCCS(=O)(=O)O [Taurine]	105 ± 23	119	101 ± 18	86.6	61.4 ± 7.8	115	75.92 ± 0.27	109 ± 19	115 ± 9.7
CCC(CC)C(NC(C)=O)C1C(N=C(N)N)CC(C(=O)O)C1O (stereo not given) [Peramivir]	112 ± 9.2	110	91.2 ± 18	98	102 ± 20	78.9	81.6 ± 14	97.5 ± 6.7	136 ± 24
CC12C=CC(=O)NC1CCC1C2CCC2(C)C(C(=O)Nc3cc(C(F)(F)F)ccc3C(F)(F)F)CCC12 (stereo not given) [Dutasteride]	129 ± 13	107	114 ± 15	92.4	123 ± 1.7	111	100 ± 4.5	90.3 ± 22	142 ± 12
